# Laboratory results from PubChem BioAssay (NCI).
# About 83,000 compounds went through this panel and 20% of them were active in at least one assay; those are over-represented in the sample as a whole.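 Results are percent growth after 48 hours of single-concentration exposure. 100 means growth as in untreated cells, lower positive values show inhibition; negative values down to -100 show cell death.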 A number with no mark means an inactive call. The source made the active and inactive calls. Rule for the calls: active = growth percent below 10; inactive = the rest.
# System: HL-60(TB) leukemia
# Assay: NCI-60 one-dose screen, 48 h (100 = growth as untreated, 0 = no growth, -100 = all killed)
# Conditions: 10 µM unless noted
row,SMILES,growth
1,CC(=O)N(C)N=Nc1ccc(C)cc1,117%
2,CCN(CC)S(=O)(=O)c1ccc2[nH]c(=O)cc(C(=O)Nc3ccc(OC)cc3OC)c2c1,101%
3,CCN(CC)CC(=O)Nc1c(C)cccc1C,107%
4,COc1cc2c(c(OC)c1OC)CCC(c1cccc(C(=O)Nc3ccccc3Br)c1)O2 (stereo not drawn),79.3%
5,CCCCNc1ccc2c3c1cccc3c(=O)n1c3ccccc3nc21,63.4%
6,CCCCCCCCCNCCCCCCCCC,28.6%
7,CO[C@H]1C[C@@H]2CC[C@@H](C)[C@@](O)(O2)C(=O)C(=O)N2CCCC[C@H]2C(=O)O[C@H]([C@H](C)C[C@@H]2CC[C@@H](OC(=O)C(C)(CO)CO)[C@H](OC)C2)CC(=O)[C@H](C)/C=C(\C)[C@@H](O)[C@@H](OC)C(=O)[C@H](C)C[C@H](C)\C=C/C=C/C=C/1C,-11.9% (active)
8,CCN1C(=O)N(CC)C2C1NN=c1s/c(=C\c3ccc(Br)cc3)c(=O)n12 (stereo not drawn),-30.5% (active)
9,O=C(NCCCNC(=O)OCc1ccc2c(Br)cc(Br)c(O)c2n1)OCc1ccc2c(Br)cc(Br)c(O)c2n1,-25.4% (active)
10,Nc1nc(N)c2c(n1)NC(c1ccc(Cl)cc1)C1CCc3ccccc3C1=N2 (stereo not drawn),13.5%
11,COc1ccc(-n2nc(C)c3c(Nc4ccc(NC(=O)Nc5cc(C(F)(F)F)ccc5F)cc4)ncnc32)cc1,45.8%
12,CCCCc1n(Cc2ccc3ccccc3c2)cc[n+]1Cc1ccc2ccccc2c1,-52.6% (active)
13,O=C(/C=C/C12c3ccccc3C(c3ccccc31)C1C(=O)N(c3ccccc3)C(=O)C12)c1ccc(Cl)cc1 (stereo not drawn),10.7%
